Results: paper PMC7862700, “An all-to-all approach to the identification of sequence-specific readers for epigenetic DNA modifications on cytosine”

Key:
Experiment in all cases: DAPPL (digital affinity profiling via proximity ligation, sequencing); 10 mM Tris-HCl pH 7.5, 50 mM NaCl, 1 mM DTT, 4% glycerol, room temperature, 30 min; GST-TFs on glutathione beads, 16-mer random dsDNA library, 0.1% formaldehyde crosslink after washing; high values mean tight binding
Conditions in all cases: protein: recombinant; tags: N-terminal GST; dsDNA, one strand shown
FLI1 = target: T1, FLI1 (Homo sapiens, UniProt Q01543 1-452)
T1 sequence: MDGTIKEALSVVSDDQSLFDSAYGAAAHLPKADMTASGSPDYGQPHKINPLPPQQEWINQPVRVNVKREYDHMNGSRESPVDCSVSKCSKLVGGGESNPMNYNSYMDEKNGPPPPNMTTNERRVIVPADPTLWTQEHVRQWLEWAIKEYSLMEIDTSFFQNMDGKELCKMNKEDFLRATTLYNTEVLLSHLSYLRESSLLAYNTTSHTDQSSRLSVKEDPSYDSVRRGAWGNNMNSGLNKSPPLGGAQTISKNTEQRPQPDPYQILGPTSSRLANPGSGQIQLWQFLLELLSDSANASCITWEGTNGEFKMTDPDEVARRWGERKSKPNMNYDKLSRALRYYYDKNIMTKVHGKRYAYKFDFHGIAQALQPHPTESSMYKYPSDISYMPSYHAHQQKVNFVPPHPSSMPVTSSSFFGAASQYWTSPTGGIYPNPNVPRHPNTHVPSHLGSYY
In short: (§1)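 Human transcription factors were made in yeast as GST fusions, captured on glutathione beads and barcoded with DNA. With a tag-only sample included, the pool was incubated with 200 nmole of a random double-stranded 16-mer DNA library in Tris/NaCl/DTT/glycerol buffer at room temperature for 30 min, then crosslinked with 0.1% formaldehyde after washing, ligated by proximity, amplified and sequenced. For binding signal, each hexamer's read frequency for a factor is divided by its frequency for the tag-only sample.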

EHF = target: T2, EHF (Homo sapiens, UniProt Q9NZC4 1-300)
T2 sequence: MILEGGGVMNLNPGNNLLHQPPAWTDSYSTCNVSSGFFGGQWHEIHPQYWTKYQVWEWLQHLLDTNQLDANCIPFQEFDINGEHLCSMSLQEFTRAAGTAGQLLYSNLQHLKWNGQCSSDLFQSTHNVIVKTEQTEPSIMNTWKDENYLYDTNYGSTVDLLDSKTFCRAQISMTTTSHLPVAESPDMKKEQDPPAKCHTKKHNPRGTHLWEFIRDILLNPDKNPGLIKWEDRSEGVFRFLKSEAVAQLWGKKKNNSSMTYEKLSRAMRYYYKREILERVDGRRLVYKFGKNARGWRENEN
In short: as §1

SPIC = target: T3, SPIC (Homo sapiens, UniProt Q8N5J4 1-248)
T3 sequence: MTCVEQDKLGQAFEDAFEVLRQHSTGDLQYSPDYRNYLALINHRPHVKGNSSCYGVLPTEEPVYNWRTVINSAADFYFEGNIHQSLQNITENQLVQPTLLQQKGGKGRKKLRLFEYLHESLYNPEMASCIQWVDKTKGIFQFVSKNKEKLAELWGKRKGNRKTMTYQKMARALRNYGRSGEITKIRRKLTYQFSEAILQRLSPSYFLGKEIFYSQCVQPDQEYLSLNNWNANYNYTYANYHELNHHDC
In short: as §1

ELF4 = ELF4 (Homo sapiens, UniProt Q99607 1-663)
ELF4, sequence (Q99607 whole entry): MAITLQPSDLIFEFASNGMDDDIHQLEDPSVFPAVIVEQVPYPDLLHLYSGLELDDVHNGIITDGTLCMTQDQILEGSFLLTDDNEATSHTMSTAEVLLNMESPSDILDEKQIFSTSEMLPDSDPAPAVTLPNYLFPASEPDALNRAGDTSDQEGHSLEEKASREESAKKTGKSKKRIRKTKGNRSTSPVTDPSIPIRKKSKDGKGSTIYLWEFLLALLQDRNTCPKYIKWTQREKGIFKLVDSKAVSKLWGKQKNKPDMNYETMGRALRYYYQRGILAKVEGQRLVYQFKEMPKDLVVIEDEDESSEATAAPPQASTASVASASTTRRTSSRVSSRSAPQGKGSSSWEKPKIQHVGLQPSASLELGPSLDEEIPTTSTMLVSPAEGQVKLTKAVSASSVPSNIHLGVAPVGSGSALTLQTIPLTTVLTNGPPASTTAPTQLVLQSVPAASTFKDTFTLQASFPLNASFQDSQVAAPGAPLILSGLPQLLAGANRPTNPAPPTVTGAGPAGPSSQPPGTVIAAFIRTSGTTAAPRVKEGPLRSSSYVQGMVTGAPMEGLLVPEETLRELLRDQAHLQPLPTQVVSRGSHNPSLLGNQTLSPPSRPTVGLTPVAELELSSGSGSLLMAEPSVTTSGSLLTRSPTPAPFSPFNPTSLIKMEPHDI
In short: as §1

ELK4 = target: T4, ELK4 (Homo sapiens, UniProt P28324-2 1-405)
T4 sequence: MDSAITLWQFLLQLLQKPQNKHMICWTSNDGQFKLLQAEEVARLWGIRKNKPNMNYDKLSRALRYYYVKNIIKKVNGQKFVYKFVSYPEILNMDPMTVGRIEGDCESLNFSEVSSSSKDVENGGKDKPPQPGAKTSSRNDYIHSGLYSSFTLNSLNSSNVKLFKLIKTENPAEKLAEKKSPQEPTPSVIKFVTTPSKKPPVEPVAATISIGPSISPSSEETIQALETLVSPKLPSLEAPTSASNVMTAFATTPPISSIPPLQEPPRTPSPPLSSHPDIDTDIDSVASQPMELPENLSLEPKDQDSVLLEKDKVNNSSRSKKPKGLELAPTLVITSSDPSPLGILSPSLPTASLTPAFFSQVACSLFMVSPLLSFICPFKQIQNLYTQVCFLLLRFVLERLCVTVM
In short: as §1

ELF3 = target: T5, ELF3 (Homo sapiens, UniProt P78545 1-371)
T5 sequence: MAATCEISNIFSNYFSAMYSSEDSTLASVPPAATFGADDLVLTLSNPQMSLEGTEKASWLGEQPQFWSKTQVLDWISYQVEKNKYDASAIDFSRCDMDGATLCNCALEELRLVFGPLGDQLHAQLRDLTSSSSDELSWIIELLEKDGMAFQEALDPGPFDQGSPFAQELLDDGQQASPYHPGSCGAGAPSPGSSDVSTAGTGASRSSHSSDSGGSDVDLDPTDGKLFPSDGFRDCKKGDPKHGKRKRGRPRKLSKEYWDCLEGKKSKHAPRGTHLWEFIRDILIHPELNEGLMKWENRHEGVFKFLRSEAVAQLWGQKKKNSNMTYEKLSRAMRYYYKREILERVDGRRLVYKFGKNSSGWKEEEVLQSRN
In short: as §1

ETV1 = ETV1 (Homo sapiens, UniProt P50549 1-477)
ETV1, sequence (P50549 whole entry): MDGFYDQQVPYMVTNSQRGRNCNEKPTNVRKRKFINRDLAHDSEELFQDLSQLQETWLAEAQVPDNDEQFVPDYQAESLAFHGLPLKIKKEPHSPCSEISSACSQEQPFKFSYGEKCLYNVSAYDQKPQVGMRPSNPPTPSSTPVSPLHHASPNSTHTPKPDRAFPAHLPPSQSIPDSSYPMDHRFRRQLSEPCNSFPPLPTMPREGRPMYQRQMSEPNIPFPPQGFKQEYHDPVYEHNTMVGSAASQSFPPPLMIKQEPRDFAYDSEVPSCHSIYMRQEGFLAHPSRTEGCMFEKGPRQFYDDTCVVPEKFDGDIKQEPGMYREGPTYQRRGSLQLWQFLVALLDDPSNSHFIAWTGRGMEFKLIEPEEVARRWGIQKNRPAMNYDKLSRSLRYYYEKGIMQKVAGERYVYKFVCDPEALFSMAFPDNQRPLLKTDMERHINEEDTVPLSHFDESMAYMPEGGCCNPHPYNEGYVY
In short: as §1

ERF = target: T6, ERF (Homo sapiens, UniProt P50548 1-548)
T6 sequence: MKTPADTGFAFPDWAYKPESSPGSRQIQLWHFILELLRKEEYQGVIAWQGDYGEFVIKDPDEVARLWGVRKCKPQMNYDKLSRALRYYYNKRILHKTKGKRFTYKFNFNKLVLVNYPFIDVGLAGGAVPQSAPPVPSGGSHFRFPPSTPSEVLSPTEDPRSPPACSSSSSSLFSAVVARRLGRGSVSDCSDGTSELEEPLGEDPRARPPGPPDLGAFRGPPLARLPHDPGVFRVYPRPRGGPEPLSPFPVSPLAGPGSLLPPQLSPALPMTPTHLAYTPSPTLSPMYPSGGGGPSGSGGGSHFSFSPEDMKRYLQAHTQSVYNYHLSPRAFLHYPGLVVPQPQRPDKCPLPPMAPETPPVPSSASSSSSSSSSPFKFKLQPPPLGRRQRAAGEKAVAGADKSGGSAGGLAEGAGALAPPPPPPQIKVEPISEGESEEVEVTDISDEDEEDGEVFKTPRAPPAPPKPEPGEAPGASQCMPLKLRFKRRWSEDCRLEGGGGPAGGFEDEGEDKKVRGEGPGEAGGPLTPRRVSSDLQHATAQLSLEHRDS
In short: as §1

ETV3L = target: T7, ETV3L (Homo sapiens, UniProt Q6ZN32 1-361)
T7 sequence: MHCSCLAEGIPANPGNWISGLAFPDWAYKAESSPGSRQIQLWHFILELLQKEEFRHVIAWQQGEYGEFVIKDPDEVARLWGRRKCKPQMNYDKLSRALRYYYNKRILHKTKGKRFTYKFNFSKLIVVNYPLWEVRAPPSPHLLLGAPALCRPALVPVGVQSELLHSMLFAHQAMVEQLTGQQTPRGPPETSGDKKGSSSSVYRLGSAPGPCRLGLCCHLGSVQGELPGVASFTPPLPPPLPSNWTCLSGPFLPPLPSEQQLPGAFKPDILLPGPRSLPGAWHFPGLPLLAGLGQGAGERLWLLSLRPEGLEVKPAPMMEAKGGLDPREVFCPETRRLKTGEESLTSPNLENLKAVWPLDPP
In short: as §1

ETV3 = target: T8, ETV3 (Homo sapiens, UniProt P41162-2 1-143)
T8 sequence: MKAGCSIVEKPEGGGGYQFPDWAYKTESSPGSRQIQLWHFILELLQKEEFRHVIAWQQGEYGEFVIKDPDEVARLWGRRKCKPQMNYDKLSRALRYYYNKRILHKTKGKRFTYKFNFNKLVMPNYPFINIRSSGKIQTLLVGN
In short: as §1

ETV6 = ETV6 (Homo sapiens, UniProt P41212 1-452)
ETV6, sequence (P41212 whole entry): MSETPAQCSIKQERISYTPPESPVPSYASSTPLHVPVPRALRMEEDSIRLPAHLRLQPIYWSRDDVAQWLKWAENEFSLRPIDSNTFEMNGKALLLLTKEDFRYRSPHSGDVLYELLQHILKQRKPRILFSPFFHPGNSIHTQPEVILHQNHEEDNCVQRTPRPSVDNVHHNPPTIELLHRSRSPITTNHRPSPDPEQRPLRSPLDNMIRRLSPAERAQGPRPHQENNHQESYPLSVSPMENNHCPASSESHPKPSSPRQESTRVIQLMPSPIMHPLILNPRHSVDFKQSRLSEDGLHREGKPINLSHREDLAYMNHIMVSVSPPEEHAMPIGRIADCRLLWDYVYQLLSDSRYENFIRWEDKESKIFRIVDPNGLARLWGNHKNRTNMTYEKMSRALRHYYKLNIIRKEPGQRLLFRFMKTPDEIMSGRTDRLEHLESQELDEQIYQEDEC
In short: as §1

Sequence: GCTAGG
- binding signal (FLI1): 1.01 fold enrichment (6-mer frequency, TF over GST control)
- binding signal (EHF): 1.12 fold enrichment (6-mer frequency, TF over GST control)
- binding signal (SPIC): 1.03 fold enrichment (6-mer frequency, TF over GST control)
- binding signal (ELF4): 1.06 fold enrichment (6-mer frequency, TF over GST control)
- binding signal (ELK4): 1.08 fold enrichment (6-mer frequency, TF over GST control)
- binding signal (ELF3): 1.14 fold enrichment (6-mer frequency, TF over GST control)
- binding signal (ETV1): 1 fold enrichment (6-mer frequency, TF over GST control)
- binding signal (ERF): 1.01 fold enrichment (6-mer frequency, TF over GST control)
- binding signal (ETV3L): 1.06 fold enrichment (6-mer frequency, TF over GST control)
- binding signal (ETV3): 1.03 fold enrichment (6-mer frequency, TF over GST control)
- binding signal (ETV6): 1.07 fold enrichment (6-mer frequency, TF over GST control)
